Among all 290,000 compounds or so, about 27,000 (9.3%) were called active. Rule as the data show it: active = inhibition mostly above about 28% (no sharp cut-off); inactive = mostly below about 43%. For the sample, actives were picked, then their nearest neighbours and some compounds at random.

The term inhibition denotes the relative decrease from the control value, in per cent.

A short description of the experiment: A qHTS for Small Molecule Inhibitors of Shiga Toxin. Also: 0% is about no effect. Particulars: Vero cells, Shiga toxin protein synthesis inhibition reporter; at 38.7 µM, stronger effect = higher value. For orientation: Quantitative high-throughput screening tests each substance at several concentrations.
In the case of `CC(=O)N1CCC(C(=O)OCc2ccc(Cl)cc2)(c2ccccc2)CC1`, the inhibition is -6.33% (inactive). The value for `Cc1c(C(=O)NCC(c2ccco2)N2CCCC2)oc2ccc(Cl)cc12` (stereo not given) was 49.7% (inactive). With `O=C(Nc1cccc(S(=O)(=O)N2CCCCC2)c1)c1ccc2c(c1)OCO2`, the inhibition is 21.9% (inactive). As for `Cc1cccc(N(C(=O)c2sc(C)nc2C)C(C(=O)NCC2CCCO2)c2ccccc2)c1` (stereo not given), the inhibition is -10.3% (inactive). The value for `C=C(C)CSc1nnc(-c2ccc(C)cc2)n1N` was 130% (active); that for `N#C/C(=C/c1ccc(-c2ccccc2[N+](=O)[O-])o1)C(=O)NCCN1CCCCC1` was 6.58% (inactive). As for `CCCCn1c(-c2cccc(C)c2)nc2cc3[nH]c(=O)c(C(C)C)nc3cc21`, the inhibition was 9.49% (inactive). Turning to `Cc1ccc(C(=O)NC(=S)NCc2cccnc2)cc1`, the inhibition was 56% (active). Regarding `CC(/C=N/NC(=O)c1ccncc1)=C\c1ccco1`, the inhibition is 27% (inactive). To `CC(=O)Nc1cccc(NC(=O)c2ccc3c(c2)CCN3S(C)(=O)=O)c1` belongs 6.84% (inactive); to `O=C(c1ccc(CSc2ccccc2)cc1)N1CCCCCC1`, 17.6% (active); to `COc1ccc2oc(=O)c(C(=O)N3CCCc4ccccc43)cc2c1`, -5.55% (inactive).

Regarding `Cc1ccc(/C=C2\SC(=S)N(CCC(=O)Nc3ccc(O)cc3)C2=O)cc1`, the inhibition was 0.715% (inactive). The value for `CCCCn1c(O)c(C(CC)=NCc2ccco2)c(=O)[nH]c1=O` was -7.37% (inactive). With `COc1ccc(C)cc1N(CC(=O)NC(C)c1ccccc1)S(C)(=O)=O` (stereo not given), the inhibition is -6.92% (inactive). To `CC(C)n1c(=O)c(C=Nc2ccc(Br)cc2)c(O)n(Cc2ccco2)c1=O` belongs -2% (inactive); to `COc1cc(NC(=O)CN2C(=O)NC(C)(c3ccc(OC(F)F)cc3)C2=O)cc(OC)c1OC` (stereo not given), -3.05% (inactive).

As for `N#Cc1ccccc1S(=O)(=O)N1CCN(C(=O)c2cc(-c3ccccc3)nn2-c2ccccc2)CC1`, the inhibition is 15.4% (inactive). Consider `NC(=S)N/N=C/c1coc2cc(Cl)ccc2c1=O`, for which the inhibition was 5.66% (inactive).

`CCOCCOC(=O)C1=C(C)NC(=O)NC1c1ccc2c(c1)OCO2` (stereo not given): the inhibition is -11.9% (inactive).

Turning to `O=C(CN1C(=O)COc2ccccc21)Nc1ccc(F)cc1`, the inhibition is 74.4% (active). For `Cn1sc(=O)c2cc(S(=O)(=O)NC3CC3)ccc21`, the inhibition is -7.9% (inactive).

For the compound `COc1ccc(CC(=O)Nc2cc(S(=O)(=O)N3CCCCC3)ccc2N2CCN(C)CC2)cc1`, the inhibition is 2.85% (inactive).

On to `CC1(c2ccc3ccccc3c2)NC(=O)NC1=O` (stereo not given), for which the inhibition was 9.07% (inactive). As to `CCNS(=O)(=O)c1ccc(CCC(=O)N2CCN(c3cc(Cl)ccc3C)CC2)cc1`, the inhibition is -3.72% (inactive). To `O=C(c1cc(-c2cccc(O)c2)on1)N1CCc2ccccc2C1` belongs 35.6% (active); to `CC(C)c1ccc(OCC(O)CN2CCN(c3ccccn3)CC2)cc1` (stereo not given), -24.5% (inactive). In the case of `Cc1cccc(C(=O)NNC(=O)c2cccc([N+](=O)[O-])c2)c1`, the inhibition is 3.18% (inactive). Take `COCC1CCN(C(=O)C2CCC(=O)N(Cc3cccc(C(F)(F)F)c3)C2)CC1` (stereo not given): the inhibition was 38.4% (active).

In the case of `CCc1cccc(C)c1N1C(=O)CN(Cc2ccccc2)C1=S`, the inhibition was -3.04% (inactive). As to `Cc1cnc(C(=O)Oc2cccc(Cl)c2Cl)cn1`, the inhibition was -6.08% (inactive). The value for `O=C(O)CCCCCCCCc1cn(CN2C(=O)c3ccccc3C2=O)nn1` was -8.38% (inactive); that for `COc1ccc(S(=O)(=O)N2CCN(c3ccc(F)cc3)CC2)cc1-c1noc(C)n1` was -2.91% (inactive). Consider `CC(C)[C@H](NC(=O)OCc1ccccc1)C(=O)OCc1ccccc1`, for which the inhibition was 25.1% (inactive). The value for `Cc1ccc(C2Nc3cccc4cccc(c34)N2)cc1` was -10.1% (inactive); that for `O=C(CSc1nc2ccccc2[nH]1)c1cccs1` was 119% (active); that for `Cc1c(CCC(=O)O)c(=O)oc2cc3occ(-c4ccccc4)c3cc12` was -11.6% (inactive). To `COc1ccccc1CC(=O)Nc1ccc(S(=O)(=O)N2CCCC2)cc1` belongs -2.78% (inactive); to `CCC(C(=O)NC1CCCCC1)N(C(=O)c1snc(C(N)=O)c1N)c1ccc(OC)cc1OC` (stereo not given), 16.5% (inactive).

On to `NC(=S)N/N=C/c1ccc([N+](=O)[O-])cc1`, for which the inhibition is 4.32% (inactive). The value for `Cc1nn2c(c1-c1ccccc1)N=C(c1ccco1)CC2c1ccccc1` (stereo not given) was 103% (active); that for `Cc1ccc(C(=O)NC2CC(C)(C)NC(C)(C)C2)c(C)c1` was -6.82% (inactive); that for `O=C(CSC1=Nc2ccccc2C2=NC(CC(=O)NCc3ccco3)C(=O)N12)NCc1ccco1` (stereo not given) was -3.74% (inactive). As to `Cc1cc(N/N=C/c2ccccc2F)c2ccccc2n1`, the inhibition is 26.9% (inactive). As to `Cc1c(C(=O)NCC2CCCO2)sc2nc(-c3ccccc3)cn12` (stereo not given), the inhibition is 93% (active). The value for `COC(=O)CSc1ncnc2c1cnn2-c1ccc(C)cc1C` was -5.7% (inactive); that for `Cc1cc(NC(=O)COC(=O)c2ccc(F)c(S(=O)(=O)N3CCOCC3)c2)no1` was -2.48% (inactive); that for `COc1ccc(C(=O)NNC(=S)NC(=O)c2ccccc2)cc1` was 31.4% (inactive).

Take `O=C(NCc1cccs1)C1CCN(S(=O)(=O)c2ccc(Cl)cc2)CC1`: the inhibition is -3.28% (inactive). To `CN(C)c1ccc(CNC(=O)CN2C(=O)COc3ccc(S(=O)(=O)N4CCCC4)cc32)cc1` belongs -2.88% (inactive); to `Cc1ccc(OCC(=O)Nc2ccc(C(=O)O)cc2NC(=O)COc2ccc(C)c(C)c2)cc1C`, -6.8% (inactive).

Turning to `Cc1nn(Cc2ccccc2)c(Cl)c1C(=O)OC1CCOC1=O` (stereo not given), the inhibition was -17.1% (inactive). To `O=C(Cc1cccs1)Nc1nnc(C2CC2)s1` belongs 18.3% (inactive); to `COc1ccccc1C(=O)Nc1ccnn1C1CCN(C(=O)C(C)(C)C)CC1`, 20.1% (inactive); to `Cc1ccc(S(=O)(=O)N(C)C)cc1NC(=O)C1Cc2ccccc2CN1C(=O)c1ccco1` (stereo not given), -7.79% (inactive).

Take `CC(C)n1cnc2c(Nc3cccc(Cl)c3)nc(N(CCO)CCCO)nc21`: the inhibition is -2.33% (inactive). Consider `CC(=O)NC(CC(=O)Nc1nc(-c2ccccc2)c(C(C)=O)s1)c1ccccc1` (stereo not given), for which the inhibition is -5.9% (inactive).

With `Cc1nc(-c2ccc(Cl)cc2)sc1C(=O)NN`, the inhibition was -18.4% (inactive).

Take `NS(=O)(=O)c1cccc(NC(=O)CC23CC4CC(CC(Br)(C4)C2)C3)c1`: the inhibition was -9.01% (inactive). The value for `COCCn1c(N)c(NCc2ccccc2)c(=O)[nH]c1=O` was -3.86% (inactive).

The values are drawn from PubChem BioAssay AID2315 (National Center for Advancing Translational Sciences (NCATS), 2010).
